In ChEMBL document CHEMBL3988442, “University of Dundee, Small-Polar-MMV Screening Library” (2021):
Screen size: about 48,000 compounds; about 13,000 (27%) showed an effect of 50% or more. This is one part of the list.

What follows are compounds tested on Wolbachia pipientis (assay: Anti-Wolbachia Cell-Based Screen). Details: 5 µM.
Format: functional
Parameters: scale not given: in the data most compounds retested in dose-response had high values

First: Clc1ccccc1C1(c2ccnc(-c3ccncc3)n2)CCNCC1
Second: O=C(c1ccccn1)N1CCC2(CNS(=O)(=O)c3cnccc3O2)C1 (stereo not given)
The “Percent Effect” value of the first is lower: -9.027% for the first, 119.5% for the second.

Compared with `Cc1nccc(N2CCC(=O)N(CC3CC3)C(C(C)C)C2)n1` (stereo not given), `Cc1nccc(N2CCN(C3CCOCC3)CC(C(=O)N(C)C)C2)n1` (stereo not given) is higher in “Percent Effect” value: -7.894% for the first, 164.8% for the second.

Compared with `CCc1c(C)sc2ncnc(N3CCN(C4CCOCC4)CC3)c12`, `Cc1noc(-c2ccnc(N3CCCN(C4CCOCC4)CC3)c2)n1` is lower in “Percent Effect” value: 8.782% for the first, -8.48% for the second.

First: CNC(=O)C1CN(c2ccnc(C)n2)CCN(C2CCOCC2)C1 (stereo not given)
Second: CN(C)C(=O)C1CN(c2ccncn2)CCN(C2CCOCC2)C1 (stereo not given)
The “Percent Effect” value of the first is lower: 102.7% for the first, 126.1% for the second.

Going from `CN(C)C(=O)C1CN(Cc2c[nH]cn2)CCN(C2CCOCC2)C1` (stereo not given) to `Cc1cc(N2CCN(C3CCOCC3)CC(C(=O)N(C)C)C2)ncn1` (stereo not given), the “Percent Effect” value rises from -9.527% to 98.55%.

First: O=C([C@H]1COC[C@H]2CN(c3ccncn3)C[C@H]21)N1CCCC1
Second: Cc1nccnc1N1C[C@H]2CN(C3CCOCC3)C[C@@]2(C(=O)O)C1
The “Percent Effect” value of the first is higher: -2.247% for the first, -7.502% for the second.

Going from `CN1CCN(C(=O)c2ccc(Cn3cc(Br)cn3)cc2)CC1` to `CC(C)(C)C(=O)N1CCN(Cn2nccc2-c2cccnc2)CC1`, the “Percent Effect” value falls from -6.635% to -27.57%.

Going from `CN(Cc1ccc(Cl)s1)C(=O)NCCN1CCCCCC1=O` to `Cc1nc(C2CCN(C(=O)c3ccc(Cl)s3)CC2)cc(=O)[nH]1`, the “Percent Effect” value rises from -12.97% to -8.54%.

First: Cc1cc(NC(=O)C(C)N2CCN(c3nc(C)cs3)CC2)on1 (stereo not given)
Second: Cc1nc[nH]c1-c1nccn1-c1ccc(C(N)=O)c(N2CCCC2)c1
The “Percent Effect” value of the first is lower: 1.656% for the first, 8.513% for the second.

First: COCc1cccc(NC(C(N)=O)c2ccc(Br)cc2)c1 (stereo not given)
Second: CC(CC(=O)NS(=O)(=O)c1ccc2c(c1)OCCO2)c1ccc(F)cc1 (stereo not given)
The “Percent Effect” value of the first is higher: 31.5% for the first, -2.674% for the second.

Going from `Cc1cc(NCC2CCN(c3ccccc3)C2)n2ncnc2n1` (stereo not given) to `CC(C)Cn1cc(NC(=O)N2CCOC(c3ccccc3)C2)cn1` (stereo not given), the “Percent Effect” value rises from 0.02222% to 2.646%.

Compared with `O=C(COCC1CCCO1)N1CCCN(Cc2ccccc2F)CC1` (stereo not given), `CSc1ccccc1CN1CCn2nc(CNC(C)=O)cc2C1` is higher in “Percent Effect” value: -31.39% for the first, -10.31% for the second.

Compared with `CSc1ccc2cc(CN(C)CCCN(C)C)c(=O)[nH]c2c1`, `COc1cccc(CN(C)CCCn2cnc3c(N)ncnc32)c1` is higher in “Percent Effect” value: -7.905% for the first, 85.72% for the second.

First: COc1ccc(OCCN(C)CCCn2cnc3c(N)ncnc32)cc1
Second: CN(CCCn1cnc2c(N)ncnc21)Cc1ccccc1
The “Percent Effect” value of the first is higher: 102.2% for the first, 86.6% for the second.

First: COc1ccc(OCCCN(C)C(=O)C2CCCN2C(N)=O)cc1 (stereo not given)
Second: COc1ccc(OCCN(C)C(=O)NC(C)c2nncn2C)cc1 (stereo not given)
The “Percent Effect” value of the first is lower: -3.357% for the first, 5.358% for the second.

Compared with `COc1cccc(SCCCn2cnc3c(N)ncnc32)c1`, `COc1cccc(CCCn2cnnc2[S+](C)[O-])c1` (stereo not given) is lower in “Percent Effect” value: 97.7% for the first, 5.279% for the second.

First: CN(Cc1ccccc1)CC(O)Cn1cnc2ccccc2c1=O (stereo not given)
Second: CN(Cc1ccccc1)CC(O)Cn1cnc2c(cnn2C)c1=O (stereo not given)
The “Percent Effect” value of the first is higher: 5.606% for the first, -10.76% for the second.

Compared with `COc1cccc(SCC(=O)N2CCC(N3CCCC3=O)CC2)c1`, `COc1cccc(CN(C)C(=O)CN2CCN(CCO)CC2)c1` is higher in “Percent Effect” value: -9.437% for the first, -4.711% for the second.

Going from `CCS(=O)(=O)c1ncc(CN(C)Cc2cccc(OC)c2)n1CCOC` to `CN(C(=O)CCC(F)(F)F)c1cccc2ncccc12`, the “Percent Effect” value rises from -4.749% to 2.571%.

First: C[C@@H]1CN(C(=O)CCCn2nnc(-c3ccc(F)cc3)n2)C[C@]1(C)O
Second: O=C(O)C(F)(F)F.O=C1[C@H]2CN(c3ncccn3)C[C@H]2CN1Cc1ccncc1
The “Percent Effect” value of the first is lower: 1.392% for the first, 3.817% for the second.

Going from `CN(C)C1COC2(CCN(C(=O)c3cccnc3)CC2)C1` (stereo not given) to `CC(C)C(=O)NC1COC2(CCN(C(=O)c3cccnc3)CC2)C1` (stereo not given), the “Percent Effect” value rises from -11.3% to 16.59%.

Compared with `O=C(c1ccc(Cl)s1)N1CCC2(CNS(=O)(=O)c3cnccc3O2)C1` (stereo not given), `O=C(c1cccnc1)N1CCC2(CNS(=O)(=O)c3cnccc3O2)C1` (stereo not given) is lower in “Percent Effect” value: 130.4% for the first, 123.8% for the second.

First: CN(C)CCN1CC2(CCN(C(=O)c3cnccn3)CC2)OC1=O
Second: CC(C)N(C)C(=O)C1=NOC2(CCN(C(=O)c3ccccn3)C2)C1 (stereo not given)
The “Percent Effect” value of the first is lower: -7.77% for the first, 12.65% for the second.

Compared with `CC(C)(C)C(=O)N1CCC2(CC1)CC(Oc1ccccc1)CO2` (stereo not given), `CC(C)(C)C(=O)N1CCC2(CNS(=O)(=O)c3cnccc3O2)C1` (stereo not given) is higher in “Percent Effect” value: -1.342% for the first, 153.5% for the second.

Going from `O=C(c1cnc(-c2ccccc2)s1)N1CCOC2(CCCC2)C1` to `Cc1nc(-c2ccccc2)sc1C(=O)NCCNc1ncccn1`, the “Percent Effect” value rises from -9.958% to 2.127%.

Compared with `Cc1n[nH]c(SCC(=O)N[C@@H](C)C(N)=O)n1`, `O=C(C1CC=CC1)N1C[C@H]2CN(Cc3ccncc3)C(=O)[C@H]2C1.O=C(O)C(F)(F)F` is higher in “Percent Effect” value: -9.569% for the first, 103% for the second.

First: O=C(C1CCOCC1)N1C[C@@H]2[C@@H](C1)OCC(=O)N2Cc1ccncc1.O=C(O)C(F)(F)F
Second: O=C(C1CCC1)N1C[C@@H]2CN(Cc3ccncc3)C(=O)[C@@H]2C1.O=C(O)C(F)(F)F
The “Percent Effect” value of the first is lower: -1.521% for the first, 108.5% for the second.

For `CCN1C[C@@H]2CN(C(=O)C3CC=CC3)C[C@@H]2C1=O`, the “Percent Effect” value was 14.39%.
